Assay results reported in ChEMBL document CHEMBL4513141, “CO-ADD screening of NIH (USA) - Clinical Collection” (2021).
Entries with a potency or affinity are not part of this list.

System: Cryptococcus neoformans
Details: Concentration 20 uM; ASSAY_TEST Inhibition of Fungal Growth; detection method Resazurin; Absorption (OD600-OD570); plate type 384well; NBS; CORNING #3640

| SMILES | Inhibition [%] |
| --- | --- |
| O=C(O)C(Cl)Cl [DICHLOROACETIC ACID] | -3.9 |
| Cc1ccc(-c2nc3ccc(C)cn3c2CC(=O)N(C)C)cc1.Cc1ccc(-c2nc3ccc(C)cn3c2CC(=O)N(C)C)cc1.O=C(O)C(O)C(O)C(=O)O [ZOLPIDEM TARTRATE] | -1.23 |
| CN1CCC[C@H]1c1cccnc1 [NICOTINE] | -2.7 |
| CC[C@]1(O)CC[C@H]2[C@@H]3CCC4=CCCC[C@@H]4[C@H]3CC[C@@]21C [ETHYLESTRENOL] | -2.32 |
| CCCCCNC(=N)N/N=C/c1c[nH]c2ccc(OC)cc12.O=C(O)/C=C\C(=O)O [TEGASEROD MALEATE] | -67.8 |
| COC(=O)N1CCN(C(=O)Cc2ccc(Cl)c(Cl)c2)C(CN2CCCC2)C1.O=C(O)/C=C/C(=O)O (centres undefined) | -1.96 |
| NC1=NC(=O)C(c2ccccc2)O1 (centres undefined) [PEMOLINE] | -5.45 |
| COc1cc(CNC(=O)CCCC/C=C\C(C)C)ccc1O [ZUCAPSAICIN] | -5.9 |
| CCN(CC)CCOC(=O)C(O)(c1ccccc1)c1ccccc1.Cl | -7.17 |
| CN(C)CCc1c[nH]c2ccc(Cn3cncn3)cc12.O=C(O)c1ccccc1 [RIZATRIPTAN BENZOATE] | -5.39 |
| CN1CC[C@@]23CCCC[C@@H]2[C@@H]1Cc1ccc(O)cc13.O=C(O)C(O)C(O)C(=O)O | -5.99 |
| COc1ccc2[nH]cc(C3=CCNCC3)c2c1.COc1ccc2[nH]cc(C3=CCNCC3)c2c1.O=C(O)CCC(=O)O | -20.08 |
| CN1CCN(C2=Nc3cc(Cl)ccc3Nc3ccccc32)CC1 [CLOZAPINE] | -5.79 |
| C#CCN(C)[C@H](C)Cc1ccccc1.Cl [SELEGILINE HYDROCHLORIDE] | 1.77 |
| CN1[C@@H]2CC[C@H]1C[C@@H](OC(=O)c1c[nH]c3ccccc13)C2.Cl | -7.07 |
| Cc1ccnc2c1NC(=O)c1cccnc1N2C1CC1 [NEVIRAPINE] | -2.57 |
| NC(=O)OCCCc1ccccc1 [PHENPROBAMATE] | -1.72 |

| SMILES | Inhibition [%] |
| --- | --- |
| Cl.O.Oc1ccc2c3c1O[C@H]1c4[nH]c5ccccc5c4C[C@@]4(O)C(C2)N(CC2CC2)CC[C@]314 | -5.72 |
| CS(=O)(=O)Nc1ccc(Cc2noc(-c3ccc4[nH]cc(CCN)c4c3)n2)cc1.O.O | -39.59 |
| CN1[C@@H]2CC[C@H]1CC(OC(=O)C(CO)c1ccccc1)C2 (some centres undefined) | -0.25 |
| Cc1ncc2n1-c1ccc(Cl)cc1C(c1ccccc1F)=NC2.Cl [MIDAZOLAM HYDROCHLORIDE] | -0.63 |
| C[C@]12CC[C@H]3[C@@H](CCC4=CC(=O)CC[C@@]43C)[C@@H]1CC[C@@H]2O [TESTOSTERONE] | 1.59 |
| COc1cc([C@@H]2c3cc4c(cc3[C@H](O)[C@H]3COC(=O)[C@H]23)OCO4)cc(OC)c1OC [PODOFILOX] | -1.83 |
| Cl.NCC(O)c1ccc(O)c(O)c1 (centres undefined) | -2.98 |
| Cl.FC(F)(F)c1cccc(N2CCNCC2)c1 [N- (3-TRIFLUOROMETHYLPHENYL)PIPERAZINE HYDROCHLORIDE (TFMPP)] | -3.92 |
| CCCN1C[C@H](CSC)C[C@@H]2c3cccc4[nH]cc(c34)C[C@H]21.CS(=O)(=O)O [PERGOLIDE MESYLATE] | -3.89 |
| Cl.Cl.OCCN1CCN(CCCN2c3ccccc3Sc3ccc(C(F)(F)F)cc32)CC1 [FLUPHENAZINE HYDROCHLORIDE] | -8.76 |
| COCCCOc1ccnc(C[S+]([O-])c2nc3ccccc3[nH]2)c1C (centres undefined) [RABEPRAZOLE] | -21.21 |
| Cl.O.Oc1cc2c(cc1O)[C@H]1c3ccccc3CN[C@@H]1CC2 | -4.18 |
| C[C@]12CCC(=O)C=C1CC[C@@H]1[C@@H]2CC[C@@]2(C)[C@H]1CC[C@]2(C)O [METHYLTESTOSTERONE] | 0 |
| Oc1ncnc2[nH]ncc12 [ALLOPURINOL] | -1.92 |
| C[N+]1(C)CCCC(OC(=O)C(O)(c2ccccc2)c2ccccc2)C1.[Br-] (centres undefined) [MEPENZOLATE BROMIDE] | -1.1 |
| CC(NC(C)(C)C)C(=O)c1cccc(Cl)c1.Cl (centres undefined) [BUPROPION HYDROCHLORIDE] | 3.12 |
| c1ccc2c3c([nH]c2c1)CNCC3 [TRYPTOLINE] | -5.61 |
